# Pf Dd2 growth: inhibitors of Plasmodium falciparum Dd2 growth | P. falciparum Dd2 growth, SYBR Green, 72 h | Potency, µM (series often up to 28.9 µM), for the others: at the top dose activity, negative = inhibition, actives largely listed as inhibitors | 120,000 compounds, 4.3% hits | AID 1347417; active = well fitted inhibition curve with a large enough effect;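 also: plate controls were DMSO vehicle for no effect and reference drug for full effect; nearly all actives have a fitted effect of over 65% in size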
#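 Readout: SYBR Green fluorescence, 485 nm excitation, 535 nm emission, after ~16 h lysis at 37C. Before that, Dd2-infected red cells (2.5% hematocrit) grew 72 h with compound, 29 uM top final concentration.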
# An asterisk follows results filed as active; i = inactive; [ ] = remark or other dose. Shown is part of a subset that was picked to be rich in hits. Potency is read from the fitted curve at half-maximal effect.
SMILES,Pf Dd2 growth
O=S(=O)(Nc1ccc(Br)cc1F)c1ccc2nc(-c3ccccc3)[nH]c2c1,3%
CC(C)(C)c1cnc([C@@H]2COCCN2Cc2ccc(Cl)cc2)[nH]1,4µM*
COc1ccc(-c2nc(C)nc3c2CCN(Cc2cc(C)on2)CC3)cc1,-13%
COC(=O)c1ccc2nc(CO[C@H]3CN(Cc4ccc5c(c4)OCO5)C[C@H]3F)[nH]c2c1,8.9µM*
CCn1c2c(c(=O)n1-c1ccccc1)CCN(C(=O)c1ccnn1C)C2,31%[44.1 µM]
COc1ccc(C2=NOC3(CCN(C(=O)c4ccccc4OC)C3)C2)cc1 (stereo not given),i
CCOc1ccccc1NC(=O)c1c(NC(=O)Cc2ccccc2)sc2c1CCCC2,25%
CS(=O)(=O)N(Cc1cccnc1)C1CN(C(=O)CCCc2c[nH]c3ccccc23)C1,-22%
COC(=O)[C@@H](Cc1cccnc1)NC(=O)[C@H]1CN(C(=O)Nc2ccccc2)CCN1C(C)=O,-4%
COc1ccc(CCNC(=O)c2ccc(Cn3c(=O)c4ccccc4n(Cc4ccc(C)cc4)c3=O)cc2)cc1OC,21%
COc1ccc(Cl)cc1NC(=O)c1c(NCc2cccs2)sc2c1CCC(C)C2 (stereo not given),13µM*
CCC1CN(C(=O)N2CCC(C(=O)NCCCc3ccccc3)CC2)c2cc(C)ccc2O1 (stereo not given),i
Cc1cc(C)cc(C(=O)N2CCN(C(=O)c3nnn4c3COC(c3ccccc3)C4)CC2)c1 (stereo not given),-7%
Cn1c(CCC(=O)NCc2ccon2)nc2cc(S(=O)(=O)N3CCCC3)ccc21,4%
O=C1CC(c2noc(Cc3ccc(F)cc3)n2)CN1c1ccc(F)c(Cl)c1 (stereo not given),-1%
CC(C)(C)C(=O)N1CCC2(CC1)C(=O)NCN2Cc1ccc(Cl)cc1,i
CC(C)c1noc(-c2cn(C3CCN(C(=O)c4ccsc4)CC3)nn2)n1,i
COc1ccc(C2Cn3cnc(C(=O)N4CCC(C(=O)Nc5ccc(C)c(F)c5)CC4)c3CO2)cc1 (stereo not given),i
Cc1ccc(CC(=O)NC(C)C(=O)N2CCN(c3ccccn3)CC2)cc1 (stereo not given),i
COc1ccc(F)cc1-c1nc2ccc(-c3ccc(OC)c(OC)c3OC)cc2o1,i
O=C(Nc1ccc2ncnc(N3CCCC3)c2c1)c1ccc(OC(F)(F)F)cc1,-20%
CC(=O)Nc1cccc(-c2cc(C3=CCOCC3)c3cncn3c2)c1,i
CCOC(=O)c1ccc(NC(=O)CC2Nc3ccccc3NC2=O)cc1 (stereo not given),13µM*
O=C1c2[nH]nc(-c3ccccc3)c2C(c2ccccc2)N1c1cccc(C(F)(F)F)c1 (stereo not given),i
CN(Cc1ccon1)Cc1cc2n(n1)CCN(C(=O)c1ncoc1C1CC1)C2,1%
SMILES,Pf Dd2 growth
COc1ccccc1N1CCN(C(=O)C[C@@H]2CCNC[C@@H]2Cc2cc(-c3ccc(F)cc3)on2)CC1,11µM*
Cn1cnc(C(=O)N[C@H]2CCOC[C@H]2C2CCOCC2)c1,-13%
CN(C)c1ccc(-c2ccnc(N[C@H]3CO[C@H]4[C@@H]3OC[C@@H]4NC(=O)CSCC(=O)O)n2)cc1,i
COc1ccc(Cn2c(SCc3ccc(C(=O)NC4CCCC4)cc3)nc3ccncc32)cc1,-13%
Cc1ccsc1C(=O)N1CCc2nnc([C@@H]3C[C@@H](O)CN3C)n2CC1,0%
CC(C)CCN1CCn2c(nn(-c3ccc(Cl)cc3)c2=O)C1,3%
CCCCn1cc(S(=O)(=O)c2ccc(C)c(C)c2)c(=O)c2cc(F)c(N(CC)CC)cc21,13µM*
COc1ccc(C(CC(=O)NCc2ccccc2)c2c[nH]c3ccccc23)cc1OC (stereo not given),-7%
O=C(NCc1cccc(F)c1)c1ccc2nccn2c1,-12%[44.1 µM]
COc1cc(C(=O)Nc2nc3c(s2)Cc2c(Br)ccc(OC)c2-3)cc(OC)c1OC,3.2µM*
Cc1noc([C@H]2CCN(C(=O)Cc3c[nH]c4ccccc34)C[C@H]2NC(=O)C2CC2)n1,-23%
COCCN1C(=O)c2ccccc2C(C(=O)NCCc2c[nH]c3ccccc23)C12CCCC2 (stereo not given),-4%
O=C1CC2(CCN([S+](=O)([O-])c3cccc(C(F)(F)F)c3)CC2)Oc2ccccc2N1,i
Cn1ccc2c(C(=O)NCCc3cnc[nH]3)nc(-c3ccccc3)cc21,-28%[44.1 µM]
O=C(CN1CC2CC(C1)[C@H]1CCCC(=O)N1C2)NCc1ccccn1 (stereo not given in full),7%
COc1ccc(CCCN2C(=O)O[C@@H]3CN(C(=O)C4CCOCC4)C[C@@H]32)cc1,3%
O=C1CCN(S(=O)(=O)c2ccccc2)CCCN(Cc2cccc3[nH]ccc23)CCN1,7.9µM*
O=C1OCCCN1CCNc1ccc(-c2nc(-c3ccccc3F)no2)cn1,i
CC(C)C(=O)N1CCC(NCCOc2ccccc2Cl)CC1,-3%
COc1ccc(OCC(O)CN2CCC(O)CC2)c(CN(C)Cc2csc(C)n2)c1 (stereo not given),-14%
CC1CCN(C(=O)CSc2c3c(nc4cc(Cl)ccc24)CCCC3)CC1,-24%
C[S+](=O)([O-])N1CCCN(c2nc3ncccc3o2)CC1,-7%[44.1 µM]
O=C(CCN1CCn2nc(CO)cc2C1)Nc1nnc(C2CC2)s1,-6%
Cc1ccc(CN(C)C2CCc3ccccc32)cc1 (stereo not given),i
O=C(Cc1cccc(F)c1)Nc1ccc2ncnc(N3CCCCC3)c2c1,-14%
SMILES,Pf Dd2 growth
Cc1cc(S(=O)(=O)N2CCCC(Cn3cnc4cccnc43)C2)ccc1F (stereo not given),i
CN1CCC(C(=O)N2CCC3(CC2)OC(=O)N(Cc2ccccc2F)C3(C)c2ccccc2)CC1 (stereo not given),5.6µM*
Cc1nnsc1C(=O)N[C@H]1CCN(C(=O)CSCC(=O)O)[C@H](C(=O)N[C@H](Cc2ccccc2)C(N)=O)C1,9%
Cc1cccc(NC(=O)c2sc3nc4c(cc3c2N)CN(C(C)C)CC4)c1,11µM*
COCCNC(=O)c1ccc(OC)cc1OC1CCN(Cc2cccc3cccnc23)CC1,i
O=C1CC2(CCN(Cc3cccc4ccccc34)CC2)Oc2ccccc2N1,-12%
Cc1ccc(C2NC(=O)N(CC(=O)N3CCN(c4ccccc4)CC3)C3=C2C(=O)OC3)cc1 (stereo not given),i
COc1ccc(-c2cc(N3CCC(NC(=O)Cc4c(F)cccc4Cl)CC3)n[nH]2)cc1,-19%
Cc1ccc(N2C[C@]34C=C[C@H](O3)C(C(=O)N(C)Cc3ccno3)C4C2=O)cc1C (stereo not given in full),8%
COCc1nc(C2CCN(C(C)=O)C2)no1 (stereo not given),-8%
CN(C)C[C@@H]1CN(c2ncccn2)C[C@H]1NC(=O)c1ccc2[nH]ccc2c1,i
CN(C)CCNC(=O)c1n[nH]c2c1CN(C(=O)c1cc(F)ccc1Cl)CC2,i
CCOC(=O)C1(Cc2ccccc2)CCNCC1,5.6µM*
Cc1cc2cc(C(=O)N3CC[C@@H]4[C@@H](CCC(=O)N4CCN)C3)ccc2o1,-7%
Cc1cc(C(=O)NCC2(COc3ccc(C(F)(F)F)cn3)C[C@@H](O)[C@@H](O)C2)no1 (stereo not given in full),-25%
CCN1C(=O)C2(CCN(C(=O)N(C)C)CC2)c2ccccc21,42%
CCn1cc(S(=O)(=O)c2ccccc2)c(=O)c2cc(F)c(N3CCN(c4ccccc4)CC3)cc21,3.2µM*
CC(C)c1cc(C2CCCN2C(=O)CCc2cc3n(n2)CCCNC3)no1 (stereo not given),-6%
N[C@@H](Cc1cnc[nH]1)C(=O)N1CCC(c2cc(-c3ccccc3Cl)n[nH]2)CC1,-16%
CN1CCC2(C1)CN(Cc1ccccc1)c1ccc(C(=O)NCCOc3ccccc3)cc12 (stereo not given),-1%
